# Measured values as given in PMC4336329 (PLoS ONE, 2015).
# Hit rate of the full screen: of about 310,000 compounds, about 14,000 (4.5%) showed an effect of 50% or more. Effects have a minus sign here. The entries come from a sample that favours strong results as a whole.
# Biological target: human ether-à-go-go-related gene (hERG) potassium channel (human, UniProt Q12809)
# Test: primary screen, population patch clamp on CHO cells stably expressing hERG; higher = less effect of the substance
# 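Further: peak tail current of the secondary pulse compared with the same well before compound.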
# human ether-à-go-go-related gene (hERG) potassium channel, sequence (Q12809 whole entry, looked up): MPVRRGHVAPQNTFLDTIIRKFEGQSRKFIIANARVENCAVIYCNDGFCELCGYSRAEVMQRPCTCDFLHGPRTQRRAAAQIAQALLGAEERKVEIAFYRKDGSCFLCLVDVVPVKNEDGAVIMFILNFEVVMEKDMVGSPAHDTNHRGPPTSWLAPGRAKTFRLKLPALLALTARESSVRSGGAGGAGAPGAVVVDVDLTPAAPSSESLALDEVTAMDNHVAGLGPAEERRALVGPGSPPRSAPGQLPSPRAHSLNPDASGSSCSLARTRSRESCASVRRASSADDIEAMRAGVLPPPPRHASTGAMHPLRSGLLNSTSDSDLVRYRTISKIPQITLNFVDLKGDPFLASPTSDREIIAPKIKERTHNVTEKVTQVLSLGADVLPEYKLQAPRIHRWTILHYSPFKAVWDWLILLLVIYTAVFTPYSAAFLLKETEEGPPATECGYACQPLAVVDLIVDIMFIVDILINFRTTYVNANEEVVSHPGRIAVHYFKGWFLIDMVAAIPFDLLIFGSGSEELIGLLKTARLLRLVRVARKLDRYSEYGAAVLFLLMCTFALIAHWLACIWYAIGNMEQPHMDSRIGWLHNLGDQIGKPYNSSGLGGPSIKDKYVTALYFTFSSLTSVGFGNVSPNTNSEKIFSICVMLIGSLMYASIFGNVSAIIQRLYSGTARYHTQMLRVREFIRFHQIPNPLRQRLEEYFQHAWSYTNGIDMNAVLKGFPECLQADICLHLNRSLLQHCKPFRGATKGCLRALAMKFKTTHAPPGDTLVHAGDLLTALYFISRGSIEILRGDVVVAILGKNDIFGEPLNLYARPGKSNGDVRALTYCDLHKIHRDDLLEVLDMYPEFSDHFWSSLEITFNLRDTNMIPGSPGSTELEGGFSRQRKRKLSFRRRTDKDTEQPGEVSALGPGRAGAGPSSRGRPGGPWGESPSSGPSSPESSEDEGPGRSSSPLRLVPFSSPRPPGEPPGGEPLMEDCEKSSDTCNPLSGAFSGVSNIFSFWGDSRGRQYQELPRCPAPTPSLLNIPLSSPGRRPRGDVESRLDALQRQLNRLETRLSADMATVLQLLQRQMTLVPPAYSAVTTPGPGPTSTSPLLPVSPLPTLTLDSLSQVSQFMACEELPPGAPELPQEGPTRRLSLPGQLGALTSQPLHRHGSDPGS
row,Compound,"hERG current change (%, negative = inhibition) at 10uM [%]"
1,CC(Cc1ccsc1)NCc1cn[nH]c1-c1ccc(F)cc1F (stereo not drawn),-66.3
2,Cc1ccccc1C(=O)NC1CCN(Cc2nnnn2Cc2ccccc2)CC1,-47.8
3,COc1ccc(C2=CC(c3ccc(Cl)cc3)n3cnnc3N2)cc1OC (stereo not drawn),-52
4,CCn1c(=NC(=O)CS(=O)(=O)c2ccc(C)cc2)sc2cccc(OC)c21,-0.869
5,Cc1ccc(C(=O)N(CN2CCCC2=O)c2ccccc2)cc1,-1.3
6,CCCN(CC(=O)Nc1ccccc1C)C(=O)c1ccc(N2CCCCC2)c([N+](=O)[O-])c1,-43.7
7,Cc1cc(C)nc(OC(C(=O)O)C(OCC(C)C)(c2ccccc2)c2ccccc2)n1 (stereo not drawn),17.8
8,O=C(NC1CCN(Cc2ccccc2Cl)CC1)c1ccccc1,-65.2
9,CCCc1nnc(NC(=O)c2ccncc2)s1,-3.78
10,Cc1ccc(CNC(=O)CCCn2nc(C)c3c(C)n(-c4ccccc4)nc3c2=O)cc1,5.48
11,COc1ccc(CN(C#N)c2nc(C)cc(C)n2)cc1,14.1
12,CCOC(=O)C(C)n1nc(-c2ccccc2)c2ccccc2c1=O (stereo not drawn),15.9
13,CCN(CC)CCn1c2c(c(SCC(=O)Nc3cc(C)on3)nc1=O)CCCC2,-25
14,CC(=O)N1CCN(c2ccccc2NC(=O)c2cc3ccccc3o2)CC1,-49.8
15,CCCn1nnnc1NCc1ccc(OC)cc1,15.3
16,O=C(CSc1nnnn1-c1ccc(F)cc1)NCc1cccs1,-0.104
17,Oc1ccc(-c2cccc(-c3ccc(O)cc3)c2)cc1,3.27
18,CC1CC(C)CN(CC(O)COCCOc2ccc(Br)cc2)C1.Cl (stereo not drawn),-71.6
19,Cc1ccc(CC2CC(=O)N(CCc3ccc4c(c3)OCO4)C2=O)cc1 (stereo not drawn),3.17
20,CN(C)Cc1ccccc1Sc1ccccc1Br,-36.5
21,CC(=O)Nc1ccc(-c2cc(C(=O)O)c3ccccc3n2)cc1,17.2
22,COc1ccc(C)c2sc(N(CCCN(C)C)C(=O)c3ccc4c(c3)OCCO4)nc12.Cl,-75.6

row,Compound,"hERG current change (%, negative = inhibition) at 10uM [%]"
1,COc1ccc(CNS(=O)(=O)c2ccc(-n3cnnn3)c(C)c2)cc1,-15.3
2,COc1ccc(N2CCN(S(=O)(=O)c3c(C)noc3/C=C/N(C)C)CC2)cc1,-0.914
3,O=C(COC(=O)/C=C/c1ccc(Cl)cc1)NCCN1C(=O)CSC1=O,-21.2
4,COc1cccc(CC2(CO)CCCN(Cc3cn[nH]c3-c3ccc(F)cc3)C2)c1 (stereo not drawn),6.58
5,COc1ccc(CCNC(=O)c2cccc3c2C(=O)N(C2CCCCC2)C3)cc1OC,-24.1
6,O=C(CCC1CCCN(Cc2cccc(Cl)c2)C1)NCc1ccccc1F (stereo not drawn),-50.9
7,CC(C)(C)C(=O)NCCc1nc2ccccc2n1CC(=O)c1ccc(Cl)cc1,-33.2
8,CCc1ccc(N(C(=O)c2csnn2)C(C(=O)NC(C)(C)C)c2cccnc2)cc1 (stereo not drawn),4.59
9,CC1CC(C)CN(CCOc2ccccc2-c2ccccc2)C1.O=C(O)C(=O)O (stereo not drawn),-68.5
10,O=C(c1cccc(NS(=O)(=O)c2ccc(F)c(F)c2)c1)N1CCN(Cc2ccccc2)CC1,-26.8
11,Cc1ccc(-n2nnnc2SCC(=O)N2CCCCC2)cc1,-3.3
12,Cc1cc(C)cc(NC(=O)CN2CCC(C(=O)c3ccccc3)CC2)c1,-48.6
13,Cc1cccc2nc(CSc3nnnn3-c3ccccc3)cn12,-41.5
14,C/C(=N\OCC(=O)O)c1ccc(Cl)cc1,13.5
15,O=C(Nc1ccncc1)c1cccc(S(=O)(=O)N2CCN(c3ccc(F)cc3)CC2)c1,-82.9
16,O=C(C1=C(O)C(=O)N(CCCn2ccnc2)C1c1ccc(F)cc1)c1ccco1 (stereo not drawn),15.8
17,COc1nnc(-c2ccc(N3CCOCC3)c(NC(=O)C3CCCCC3)c2)c2ccccc12,-37.3
18,CN1C2CCC1CC(OC(=O)c1ccc([N+](=O)[O-])cc1)C2 (stereo not drawn),-67.9
19,CCn1c(SCC(=O)N2CCCCC2)nc2c1c(=O)n(C)c(=O)n2C,14.3
20,Cc1cc(NCCCn2ccnc2)n2nc(C)c(-c3ccc(Cl)cc3)c2n1,-71.8
21,O=C(COCc1cc(-c2ccc3c(c2)OCO3)on1)Nc1cccnc1,10
22,CCCCCCN=C(C)c1ccccc1O,20.2

row,Compound,"hERG current change (%, negative = inhibition) at 10uM [%]"
1,Cc1ccc(OCCCCN2CCC(C)CC2)c(Br)c1.O=C(O)C(=O)O,-63.1
2,COc1ccc(P(=O)(COc2ccc([N+](=O)[O-])cc2)c2ccc(OC)cc2)cc1,-71
3,CCOC(=O)c1cnc2ccccc2c1Nc1cccc(C(=O)O)c1.Cl,15.3
4,CC(C)c1ccc(/C=N/NC(=O)c2nnn(-c3nonc3N)c2CN2CCOCC2)cc1,-56.6
5,CCN(Cc1ccccc1)C(=O)CCc1nc(CN2CCN(C(=O)c3ccc([N+](=O)[O-])cc3)CC2)no1,-64.2
6,CCN(CC)CCn1c(=S)[nH]c2ccc(Cl)cc2c1=O,-60.8
7,Cc1ccccc1C(=O)NCCc1nnc(SCC(=O)Nc2nc(-c3ccccc3)cs2)n1C,7.36
8,CC(C)C(=O)Nc1cccc(NC(=O)c2cc3ccccc3o2)c1,-22
9,O=C(CCn1nc(-c2ccccc2)ccc1=O)N1CCCC1,-45
10,COc1ccccc1C(=O)Nc1c2c(nn1-c1ccc([N+](=O)[O-])cc1)CS(=O)(=O)C2,11.7
11,Cc1ccc(C)c(S(=O)(=O)NCC(=O)Nc2ccc3c(c2)OCO3)c1,3.55
12,Cc1ccc(NC(=O)Cn2ccsc2=N)c([N+](=O)[O-])c1.Cl,35.1
13,CCOC(=O)CNC(=O)CSc1nc2cccnc2n1C,7.54
14,Cc1ccc(F)c(NC(=O)c2c(-c3ccccc3)noc2C)c1,7.17
15,CC(C)(C)C1CCc2c(C(=O)NNC(=O)/C=C/C(=O)O)csc2C1 (stereo not drawn),10.3
16,COc1ccc(Cl)cc1NC(=O)CN1CCC(n2nnc3cc(C)ccc32)CC1,-24.2
17,COc1cc(NC(=O)CN2CCC(Cc3ccccc3)CC2)c(C)cc1[N+](=O)[O-],6.01
18,COc1ccc(C)cc1NC(=O)CCN1CCCC1,2.36
19,Cc1ccc(-n2cccn2)c(CN2CCCC(C(=O)c3ccc4c(c3)OCO4)C2)c1 (stereo not drawn),-77.2
20,Nc1c(N2CCN(c3ccccc3)CC2)c2ccccc2oc1=O,-50.1
21,Cc1nn(Cc2ccccc2Cl)c2sc(C(=O)OC3CCCC3=O)cc12 (stereo not drawn),-4.19
22,O=C(/C=C/c1ccccc1)N(Cc1ccc(Cl)cc1)C1CCS(=O)(=O)C1 (stereo not drawn),-30.6

row,Compound,"hERG current change (%, negative = inhibition) at 10uM [%]"
1,COc1ccccc1NC(=O)/C(=C/c1cccs1)NC(=O)c1ccco1,-33.1
2,COc1ccc(Oc2nnc(-c3ccc(C)cc3)c3ccccc23)cc1,5.64
3,O=C(NC1CCC(O)CC1)c1ccc(-c2ccc(Cl)cc2)o1 (stereo not drawn),-21.8
4,COc1cc(O)c(C(CCN2CCCCC2)c2ccc(N(C)C)cc2)c(OC)c1 (stereo not drawn),-8.43
5,O=C(COc1ccc(S(=O)(=O)N2CCOCC2)cc1)N1CCOCC1,10.6
6,S=C(NCCc1ccccc1)Nc1ccc(Br)cn1,3.98
7,Cc1ccc(N(C(=O)c2cccs2)C2C=CS(=O)(=O)C2)cc1 (stereo not drawn),-24.4
8,CC(=O)c1ccc(-c2ccc(C(=O)NC3CCCCCC3)o2)cc1,26
9,CCn1cc(C(=O)O)c(=O)c2cnc(N3CCN(C(=S)Nc4ccccc4Cl)CC3)nc21,-4.66
10,COc1cccc(CN2CCC(C(=O)N3CCC(C)CC3)CC2)c1.O=C(O)C(=O)O,-11
11,CCNc1ccc(S(=O)(=O)N(C)C)cc1NCC(=O)Nc1ccc(F)c(Cl)c1,-4.33
12,COC(=O)c1ccc(SCc2cnc(Cl)s2)cc1,1.27
13,CCc1ccccc1NC(=O)CN1CCN(C(=O)c2cccc(-n3cnnn3)c2)CC1,-65
14,CCCC(C)NC(=O)COC(=O)c1ccc2c(c1)C(=O)N(Cc1ccco1)C2=O (stereo not drawn),15.8
15,COc1ccc(C[C@@H]2CN3C(=NC[C@@H]3C)N2C[C@H](C)NC(=O)CCC2CCCCC2)cc1,-67.4
16,COc1ccc(C(=O)N2CCCC(CNC(=O)c3ccc(F)cc3)C2)cc1OC (stereo not drawn),3.14
17,CCCc1nc(SCC(=O)Nc2nnc(SCC)s2)c2c(=O)n(C)c(=O)n(C)c2n1,3.68
18,CCOc1ccccc1CN1CCCC(CNC(=O)Cc2ccc(OC)cc2)C1 (stereo not drawn),-22.1
19,COc1cc2c(cc1OC)-c1cc(Nc3ccccc3)nc(=O)n1CC2,-64.1
20,COc1ccc(C(=O)O)cc1S(=O)(=O)Nc1cccc(C)c1,-18.9
21,COc1ccc(OC)c(NC(=O)CSc2nc3ccccc3c(=O)n2CC2CCCO2)c1 (stereo not drawn),-41.2
